Results reported in ChEMBL document CHEMBL1961873, “Compounds: GSK PKIS; Assays: Nanosyn kinase panel” (2012).

Target: Serine/threonine-protein kinase PLK1 (Homo sapiens) (UniProt P53350)
Settings: at 1 µM
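Note: reported value is a mean PLK1 inhibition.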

Serine/threonine-protein kinase PLK1 (Homo sapiens), sequence (P53350 whole entry): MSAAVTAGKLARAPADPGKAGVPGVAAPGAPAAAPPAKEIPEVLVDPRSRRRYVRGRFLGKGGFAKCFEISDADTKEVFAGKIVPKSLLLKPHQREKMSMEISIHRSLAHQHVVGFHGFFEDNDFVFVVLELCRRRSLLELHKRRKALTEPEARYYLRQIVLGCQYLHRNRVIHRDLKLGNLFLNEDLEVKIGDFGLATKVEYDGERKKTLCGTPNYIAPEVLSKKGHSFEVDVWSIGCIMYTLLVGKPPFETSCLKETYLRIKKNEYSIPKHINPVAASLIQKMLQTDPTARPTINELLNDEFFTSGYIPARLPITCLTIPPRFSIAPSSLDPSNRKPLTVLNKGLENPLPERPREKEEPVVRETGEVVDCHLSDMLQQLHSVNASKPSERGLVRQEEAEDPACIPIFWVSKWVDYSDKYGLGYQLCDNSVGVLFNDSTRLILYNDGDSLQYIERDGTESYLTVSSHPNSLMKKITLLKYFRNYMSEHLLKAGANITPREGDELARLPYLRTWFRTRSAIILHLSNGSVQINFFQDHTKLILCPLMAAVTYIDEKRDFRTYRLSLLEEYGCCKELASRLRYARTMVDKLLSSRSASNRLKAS

Row | SMILES | inhibition
1 | CCn1c(-c2nonc2N)nc2c(C#CC(C)(C)O)nc(OCCNC)cc21 | 8.02%
2 | COC(=O)Nc1nc2cc(Oc3ccc(NC(=O)Nc4cccc(Br)c4)cc3)ccc2[nH]1 | 2.36%
3 | Nc1nccc(-c2c(-c3ccc(F)cc3)nn3cc(C(F)(F)F)ccc23)n1 | 0.4%
4 | CN(C)CCCn1c(-c2nonc2N)nc2cnccc21 | 4.15%
5 | COc1cc(Nc2nccc(-c3cnn4ncccc34)n2)cc(OC)c1 | 36.9%
6 | C[C@@H](Oc1cc(-n2cnc3ccc(OC[C@@H](O)CO)cc32)sc1C(N)=O)c1ccccc1Cl | 93.5%
7 | N#Cc1cccc(Nc2nccc(-c3cnn4ncccc34)n2)c1 | 9.23%
8 | COc1cc(/C=N/Nc2ncnc3c2cnn3C(C)C)ccc1O | 4.86%
9 | Nc1ccc(C#Cc2cncnc2Nc2ccc(OCc3cccc(F)c3)c(Cl)c2)cc1 | -0.53%
10 | Cc1ccc2c(c1)/C(=N/Nc1ccc(S(N)(=O)=O)cc1)C(=O)N2 | 1.12%
11 | NC(=O)c1cccc(Nc2nccc(Nc3cccc(F)c3)n2)c1 | 6.07%
12 | NS(=O)(=O)c1ccc(NC=C2C(=O)Nc3ccc4ncsc4c32)cc1 | 6.99%
13 | Cc1ccc2c(-c3ccnc(Nc4cccc(C(F)(F)F)c4)n3)c(-c3ccccc3)nn2n1 | 6.37%
14 | NS(=O)(=O)c1ccc(N/N=C2\C(=O)Nc3ccc(Cl)cc32)cc1 | 2.65%
15 | COC(=O)c1cncc(/C=C/c2c(C)cc(O)cc2C)c1 | 1.85%
16 | COc1cccc(-n2ncc3c(N/N=C/c4ccc(S(C)(=O)=O)cc4)ncnc32)c1 | 0.92%
17 | CN(C)C(=O)O[C@H]1CN[C@H](C#Cc2cc3ncnc(Nc4ccc(OCc5cccc(F)c5)c(Cl)c4)c3s2)C1 | 2.92%

Row | SMILES | inhibition
18 | Cc1cc(Cl)cc2c1NC(=O)C2=NNc1ccc(S(N)(=O)=O)cc1 | 2.07%
19 | Cc1ccc(C(=O)NC2CC2)cc1-c1ccc2[nH]ncc2c1 | -0.76%
20 | O=C(Nc1ccc(Oc2ccc3[nH]c(NC(=O)c4ccco4)nc3c2)cc1)Nc1cc(C(F)(F)F)ccc1F | 1.34%
21 | NS(=O)(=O)c1ccc(-c2cc3ccncc3cc2OCc2ccccc2)cc1 | 1.7%
22 | Cc1cc(O)cc(C)c1/C=C/c1cncc(C(=O)N(C)C)c1 | 3.62%
23 | CN(c1ccc(NC(=O)Nc2ccc(OC(F)(F)F)cc2)cc1)c1ccnc(Nc2cccc(S(N)(=O)=O)c2)n1 | -0.02%
24 | Cc1ccc(O)cc1Nc1ccnc2ccc(S(C)(=O)=O)cc12 | 2.78%
25 | Cc1cc(-c2ccccn2)cc(C)c1/C=C/c1cncc(-c2nn[nH]n2)c1 | 5.56%
26 | O=C1Nc2ccccc2/C1=C/Nc1ccc2[nH]c(=O)[nH]c2c1 | 3.82%
27 | ON=C1CCc2cc(-c3nc(C4CCNCC4)[nH]c3-c3ccncc3)ccc21 | 0.96%
28 | C[C@@H](Oc1cc(-n2cnc3ccc(OCC4CCN(C)CC4)cc32)sc1C(N)=O)c1ccccc1C(F)(F)F | 94.3%
29 | Cc1nc(-c2ccccc2)n2nc(NCCCN3CCOCC3)ncc12 | 3.22%
30 | [O-][S+]1CCN(Cc2ccc(-c3ccc4ncnc(Nc5ccc(OCc6ccccc6)c(Cl)c5)c4c3)o2)CC1 | 2.79%
31 | Oc1cccc(-c2nc(-c3ccccc3)[nH]c2-c2ccncc2)c1 | 1.85%
32 | Nc1nccc(-c2c(-c3ccc(F)cc3)ncn2CCCN2CCOCC2)n1 | 4.49%
33 | Cc1ccc(Nc2ccnc(Nc3cccc(C(N)=O)c3)n2)cc1O | 6.17%
